For orientation: AC50 means the concentration at which the activity in the assay is half-maximal.

Values joined by “and” are separate entries in the source; they are usually repeats but may differ in a detail not shown here. Equal values may be shown once. Screen size: about 16,000 compounds; about 2,600 (16%) were called active. Another 20% or so got no clear call; they are omitted. The list is a sample of the results. A number with no mark means an inactive call. Calls follow the shape of the dose curve; as a rule, active = well fitted curve in the direction sought with a large enough effect; inconclusive = small, poorly fitted or top-dose-only effect, or effect the other way; inactive = no such curve, though single readings can be large or run the other way.
% is scaled to controls: 0 for no effect and ±100 for the full control effect.

This assay deals with Cytochrome P450 2D6 (Homo sapiens) (UniProt P10635). Description: Cytochrome panel assay with activity outcomes. The note with it: recombinant CYP, pro-luciferin dealkylation, luminescence, p450-cyp2d6; series mostly up to 57.1 µM; activity, negative = inhibition: at the top concentration.
Chain of Cytochrome P450 2D6 (Homo sapiens) (P10635 whole entry, looked up): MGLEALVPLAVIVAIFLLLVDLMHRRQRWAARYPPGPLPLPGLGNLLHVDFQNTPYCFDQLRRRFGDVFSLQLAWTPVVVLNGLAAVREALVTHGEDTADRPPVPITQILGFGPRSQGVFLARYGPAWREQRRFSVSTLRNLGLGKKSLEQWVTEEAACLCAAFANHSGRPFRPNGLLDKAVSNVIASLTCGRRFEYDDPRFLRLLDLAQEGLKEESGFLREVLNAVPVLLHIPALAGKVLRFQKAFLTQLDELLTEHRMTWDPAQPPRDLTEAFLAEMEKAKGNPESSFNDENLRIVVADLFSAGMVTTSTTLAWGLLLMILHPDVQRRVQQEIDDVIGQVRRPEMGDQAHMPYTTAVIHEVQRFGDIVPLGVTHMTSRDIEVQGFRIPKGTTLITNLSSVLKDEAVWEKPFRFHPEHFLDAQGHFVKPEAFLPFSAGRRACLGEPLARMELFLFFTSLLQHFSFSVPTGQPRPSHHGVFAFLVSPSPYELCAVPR
As for `O=C(COC(=O)COc1ccccc1)Nc1ccc(OC(F)(F)F)cc1`, the “activity, negative = inhibition” value is 11.3%.
Consider `N=C(N)SCCSC(=N)N`, for which the activity, negative = inhibition is 5.17% [at 11.4 µM].
As to `CN1CCN(c2ncc3nc(-c4cccc(C#N)c4)c(=O)n(C)c3n2)CC1`, the “activity, negative = inhibition” value was -2%.
The same measure, in the same setting: then `CC(C)(C)C(=O)NC(=C(Cl)Cl)P(=O)(O)O`, with -4%; and `O=C1c2cccc([N+](=O)[O-])c2C(=O)N1c1ncn[nH]1`, with 10.8% [at 11.4 µM]; and `Cc1sc(NC(=O)c2ccc(OCC(C)C)cc2)c(C(N)=O)c1-c1ccc(Cl)cc1Cl`, with 6.82%.
Consider `C[C@@H](CN(C)C)CN1c2ccccc2CCc2ccccc21`, for which the AC50 was 12.6 µM (active) and 5.01 µM (active).
For `OCCN=c1cc(-c2ccccc2)oc2ccc(Cl)cc12`, the AC50 is 6.31 µM (active).
Turning to `COc1ncc2nc(-c3cn(C)c4ccccc34)c(=O)n(CCC#N)c2n1`, the “activity, negative = inhibition” value was -0.812%.
The same measure, in the same setting: then `CCOC(=O)CC1C(=O)NCCN1S(=O)(=O)c1ccc(Cl)c(Cl)c1` (configuration not stated), with -2.03%; and `Cc1ccc(CCN2CC(C(=O)NC3CCCC3)CC2=O)cc1` (configuration not stated), with -9.43%.
Regarding `CC1CCCC(NC(=O)C2CCN(S(=O)(=O)N3CCOCC3)CC2)C1C` (configuration not stated), the “activity, negative = inhibition” value is 24.2%.
Take `Nc1nnc(SCCOc2cccc(Br)c2)s1`: the AC50 was 11.2 µM (active).
On the same count and under the same terms, then `CN(C)CCCN1c2ccc(O)cc2Sc2ccc(Cl)cc21`, with 0.126 µM (active).
In the case of `Cc1ccc(C(=O)Nc2ccc(Cc3ccncc3)cc2)cc1[N+](=O)[O-]`, the AC50 was 1.41 µM (active).
Take `C=CCNC(=O)c1csc(-c2ccccc2)n1`: the “activity, negative = inhibition” value is 17.1%.
With `CCOC(=O)c1sc(NC(=O)CSc2nc(C)cc(C)c2C#N)c(C#N)c1C`, the “activity, negative = inhibition” value was -7.84%.
For the molecule `COC(=O)N/N=C\C=C\c1ccc2c(c1)OCO2`, the AC50 was 11.2 µM (active).
For `CN1CCN(C2=Cc3ccccc3Oc3ccc(Cl)cc32)CC1`, the AC50 was 0.0398 µM (active).
Take `Cn1c(=O)n(C)c2cc(/C=N/NC(=O)c3ccc(Cl)cc3Cl)ccc21`: the “activity, negative = inhibition” value was 11.9%.
As for `O=C1c2ccccc2C(=O)N1CC1CCCO1` (configuration not stated), the “activity, negative = inhibition” value was 27.8%.
For the molecule `O=C(O)CN=C1NC2(CCCC2)Cc2ccccc21`, the “activity, negative = inhibition” value is 6.94%.
In the case of `CC/C(=N/Nc1ccccc1)c1cnnc(SC)n1`, the “activity, negative = inhibition” value was -10.2%.
For `Cc1c(NC(=S)/C=C2\N(C)c3ccccc3C2(C)C)c(=O)n(-c2ccccc2)n1C`, the “activity, negative = inhibition” value was -13.2%.
On to `CCS(=O)(=O)N1CCN(c2c(Cl)cccc2[N+](=O)[O-])CC1`, for which the “activity, negative = inhibition” value was -25.5%.
Consider `CC(=O)c1cc(C#N)c(Oc2ccc(F)cc2)nc1C`, for which the “activity, negative = inhibition” value was 8.22%.
Still for that read-out and setting: then `CCC(=O)NC(=S)Nc1ccc(S(=O)(=O)NC(C)=O)cc1`, with 21.6%; and `O=c1c(-c2cccc(F)c2)nc2cncnc2n1C1CC1`, with -4.2%; and `Nc1nc(SCc2ccccc2)c2ncn(Cc3ccccc3)c2n1`, with 9.39% [at 11.4 µM].
The same measure, in the same setting: then `CCN1CCN(CCCNC(=O)C(NC(=O)C2CCC(C)CC2)C(C)C)CC1` (configuration not stated), with 2.19%; and `O=C(O)CCC(=O)c1ccc2sc3ccccc3c2c1`, with -3.63% [at 11.4 µM].
`O=C(Nc1ncc(Cc2cc(Cl)ccc2Cl)s1)c1ccc([N+](=O)[O-])cc1`: the “activity, negative = inhibition” value is -22.9%.
The same measure, in the same setting: the value for `CS(=O)(=O)N1CCC2(CC1)CN(c1cccc(-c3ccccc3)c1)C2` was -0.816%.
`COCC(=O)O[C@]1(CCN(C)CCCc2nc3ccccc3[nH]2)CCc2cc(F)ccc2[C@@H]1C(C)C`: the AC50 was 0.316 µM (active).
The same measure, in the same setting: then `c1cn(-c2ccnc(-c3ccc4c(c3)OCO4)n2)cn1`, with 3.16 µM (active).
On to `COCCn1c(=O)c(-c2cccs2)nc2cnc(Oc3ccc(OC)cc3)nc21`, for which the “activity, negative = inhibition” value was -3.23%.
Take `CC(=O)NN1C(=O)c2ccc(Oc3cccc([N+](=O)[O-])c3)cc2C1=O`: the “activity, negative = inhibition” value was -9.46%.
The same measure, in the same setting: then `Cc1cnc(CNc2ccnc(-c3ccc(N(C)C)cc3)n2)cn1`, with -5.57%; and `NCCc1nc(-c2nc(C(=O)O)cs2)cs1`, with 16.3% [at 11.4 µM]; and `O=C1CN2CCN(CC2)CC(=O)Nc2ccc(cc2)S(=O)(=O)c2ccc(cc2)NC(=O)CN2CCN(CC2)CC(=O)Nc2ccc(cc2)S(=O)(=O)c2ccc(cc2)N1`, with 0.0037% [at 11.4 µM].
For the molecule `COc1ccc(CNC(=O)C2CSC(=O)C2)cc1` (configuration not stated), the “activity, negative = inhibition” value is 6.49%.
Take `CCS(=O)(=O)N1CCC(C(=O)NCCCN2CCCC2)CC1`: the “activity, negative = inhibition” value is -1.23%.
The same measure, in the same setting: the value for `O=C(CN1C(=O)C2C3C=CC(C3)C2C1=O)Nc1ccc2c(c1)OCCO2` (configuration not stated) was -6.26%; that for `c1nc(NCCc2cnc[nH]2)c2[nH]cnc2n1` was -17.7% [at 11.4 µM].
For the molecule `Cc1nc(N/N=C/c2ccccc2)nc(N(C)c2ccccc2)c1[N+](=O)[O-]`, the “activity, negative = inhibition” value is 4.53%.
Regarding `O=C(O)CCC(=O)c1ccc(Cl)cc1`, the activity, negative = inhibition is 11.7% [at 11.4 µM].
As for `CC(C)(C)c1ccccc1OCCN1CCCC1`, the AC50 is 5.62 µM (active).
Turning to `CCc1nc2c(c(SC)nn2-c2ccccc2)c(N)c1C(=O)OC`, the AC50 result is “inactive”.
In the case of `C#CCSc1n[nH]c(-c2ccco2)n1`, the “activity, negative = inhibition” value was -1.01% [at 11.4 µM].
The same measure, in the same setting: the value for `COc1ccc2[nH]c(=O)c(NC(N)=S)nc2c1` was -33.1%; that for `Cc1noc(C)c1C(=O)N1CCC2(CCN(Cc3ccncc3)CC2)CC1` was -9.53%.
The same measure, in the same setting: then `Cc1ccc2nc(Nc3nc(-c4ccccc4)cc(=O)[nH]3)nc(C)c2c1`, with -24.8%.
Take `COC(=O)c1c(C)[nH]c(O)c1C=Nc1ccc(C(C)C)cc1`: the “activity, negative = inhibition” value is -5.18%.
On the same count and under the same terms, then `N#CC(c1ccc(Cl)cc1)c1nc2ccccc2nc1C(F)(F)F` (configuration not stated), with -19.3%; and `O=C(O)/C=C/C(=O)Nc1ccccc1-c1ccccc1`, with 26.2%.
Same read-out and setting: the value for `Cc1ccc(S(=O)(=O)n2ccc(-c3cccc(OCc4c(F)cccc4Cl)c3)n2)cc1` was 17.8%; that for `Cc1cc(/C=C2\SC(=S)NC2=O)c(C)n1C` was -6.16%.
`CSc1nnc(-c2sc(-c3ccccc3)nc2C)n1C`: the “activity, negative = inhibition” value is -9.68%.
The same measure, in the same setting: the value for `Cc1noc(C)c1C(=O)N1CCC2(CCN(C(=O)NC(C)C)CC2)CC1` was 11.3%.
Same read-out and setting: the value for `C#CCSc1nncn1C(=O)/C=C/c1ccccc1` was -12.3%; that for `COc1ccc(/C(O)=C2/C(=O)C(=O)N(CCN3CCOCC3)C2c2ccc(C)cc2)cc1` (configuration not stated) was 29.8%.
`COc1ccc(NC(=O)N2CC3(CCN(S(=O)(=O)c4ccccc4)CC3)C2)cc1`: the “activity, negative = inhibition” value was -4.48%.
In the case of `CCn1c2ccccc2c2nnc(NCCCO)nc21`, the activity, negative = inhibition is 3.89% [at 11.4 µM].
Turning to `Nc1ccc(S(=O)(=O)Nc2ncccn2)cc1`, the activity, negative = inhibition was -3.37% [at 25.6 µM].
Regarding `COc1ccc(-c2cc(C(F)(F)F)n3nc(C(=O)NCc4ccco4)c(Cl)c3n2)cc1`, the “activity, negative = inhibition” value was 16.5%.
With `CC1(C)S[C@@H]2[C@H](NC(=O)[C@@H](NC(=O)N3CCNC3=O)c3ccccc3)C(=O)N2[C@H]1C(=O)O`, the AC50 result was “inactive”.
Turning to `N#CCCn1c(=O)c(-c2cccc(C#N)c2)nc2cnc(Oc3cccc(Cl)c3)nc21`, the “activity, negative = inhibition” value was -19.3%.
`O=S(=O)(Nc1ccc(Cc2ccncc2)cc1)c1ccc(Cl)c(Cl)c1`: the AC50 was 1 µM (active).
For `Cn1cccc1C(=O)C(=O)Nc1cccc(Cl)c1Cl`, the “activity, negative = inhibition” value is -11.4%.
Still for that read-out and setting: the value for `O=C(CSc1nc2ccccc2o1)N1c2ccccc2Sc2ccc(Cl)cc21` was 5.14%; that for `O=C(O)C[C@H](Cc1ccccc1Cl)C(=O)O` was -0.233% [at 11.4 µM].
Same read-out and setting: the value for `CCC/C=C(\CCC)C(NC(=O)c1cccs1)c1ccc(C(=O)OC)cc1` (configuration not stated) was -6%.
Turning to `C[C@H](N)C(=O)O`, the “activity, negative = inhibition” value was 9.23%.
For the molecule `CCOC(=O)C1=C(C)NC(=S)NC1c1cccc(O)c1` (configuration not stated), the “activity, negative = inhibition” value is -8.2%.
On to `O=C(CCCn1c(=S)[nH]c2ccc(Br)cc2c1=O)NCC1CCCO1` (configuration not stated), for which the “activity, negative = inhibition” value was -8.4%.
Regarding `Cc1ccc(S(=O)(=O)O[C@@H]2[C@H]([C@@H]3COC(C)(C)O3)O[C@H]3OC(C)(C)O[C@@H]32)cc1`, the activity, negative = inhibition is 5.58% [at 11.4 µM].
For `CC(C)(CNC(=O)c1ccc([N+](=O)[O-])c(Cl)c1)CNC(=O)c1ccc([N+](=O)[O-])c(Cl)c1`, the AC50 was 3.16 µM (active).
Still for that read-out and setting: the value for `O=[N+]([O-])c1c(NCCO)cc(Sc2nc3ccccc3s2)c2nonc12` was 14.1 µM (active); that for `COc1cc(CNC2CCCC2)cc(Cl)c1OCc1ccccc1Cl` was 0.891 µM (active).
For the molecule `CN1CCCC1CCNC1C2CC3CC(C2)CC1C3` (configuration not stated), the “activity, negative = inhibition” value was -4.6%.
As to `O=C(Nc1ccc(Cl)cc1C(F)(F)F)c1ccc(Cl)cc1`, the AC50 is 0.282 µM (active).
Regarding `Clc1ccc(Cn2c(CN3CCCC3)nc3ccccc32)cc1`, the half-maximal activity concentration (AC50) was 1.26 µM (active) and 794 nM (active).
Regarding `COc1cccc(-c2nccc(NCc3ccccc3OC)n2)c1`, the AC50 was 0.398 µM (active).
On to `O=C1S/C(=C/c2ccc(N3CCOCC3)o2)C(=O)N1Cc1ccc(F)cc1`, for which the “activity, negative = inhibition” value was -5.57%.
On to `O=C(c1cccc(F)c1)N1CCC2(CCCN(Cc3ccncc3)C2)CC1`, for which the AC50 is 7.94 µM (active).
Same read-out and setting: the value for `COCCn1nc2cc(C(=O)NCc3cc(C(F)(F)F)cc(C(F)(F)F)c3)ccc2c1OC` was 2.51 µM (active).
In the case of `COc1ncc2nc(-c3ccccc3)c(=O)n(-c3ccccc3)c2n1`, the “activity, negative = inhibition” value was -11.6%.
`O=C(CN1CCN(C2CCCCC2)CC1)NCCC1=CCCCC1`: the AC50 is 15.8 µM (active).
On to `O=C(O)[C@@H]1CCCN1Cc1cc2ccccc2c2ccccc12`, for which the activity, negative = inhibition was 10.3% [at 11.4 µM].
Same read-out and setting: then `C[N@+]1(CCC(=O)c2ccccc2)CC[C@H]2CC[C@H](C2)C1`, with 10.5% [at 11.4 µM]; and `COc1ccc(-c2nc3cnc(N(C)C)nc3n(C[C@H]3CCCO3)c2=O)cc1`, with 3.77%; and `O=C(O)c1cscc1Cc1cccs1`, with 14.2% [at 11.4 µM].
The same measure, in the same setting: then `COc1ccc(CNC(=O)/C=C/c2ccc(OCCCF)cc2)cc1`, with -20.6%.
Still for that read-out and setting: the value for `CC(C)=C[C@H]1[C@@H](COC(=O)c2ccccc2Cl)C1(C)C` was -3.97% [at 11.4 µM]; that for `CC1CCC(C(=O)O)([C@H](Br)C(=O)O)CC1` (some centres not stated) was -1.57% [at 11.4 µM].
In the case of `Nc1c2c(=O)oc(-c3ccccc3)cc2nn1-c1ccccc1`, the AC50 is 5.01 µM (active).
In the case of `COc1ccccc1/C=N/NC(=O)CC(=O)Nc1ccc(Cl)c(Cl)c1`, the AC50 was 28.2 µM (active).
Same read-out and setting: then `COC(=O)N1CCC2(CCCN(C(=O)Nc3ccc(OC)cc3)C2)CC1`, with “inactive”.
In the case of `CCCOc1cc(N)ccc1C(=O)OCCN(CC)CC`, the AC50 was 2 µM (active).
As to `CC1Cc2ccccc2N1C(=O)c1cc2c(=O)n3ccccc3nc2n1C` (configuration not stated), the “activity, negative = inhibition” value was -9.59%.
Still for that read-out and setting: the value for `CCC/C=C(\CCC)C(NS(=O)(=O)c1ccc(C(F)(F)F)cc1)c1ccc(-c2ccccc2)cc1` (configuration not stated) was 1.52%; that for `Cc1cc(C)n(CC(=O)N/N=C/c2ccco2)n1` was 8.84%.

Values taken from PubChem BioAssay AID1851 (National Center for Advancing Translational Sciences (NCATS), 2009).
